From PubChem
The sample as a whole holds a higher share of hits than the screen did.
Anaer choline gr: growth inhibitors of anaerobic choline-fed gram-negatives, minimal medium, absorbance. Gram-negative bacterium anaerobic choline minimal medium; stronger effect = lower value. calls only. 0.2% of 55,000 active. AID 1963822, 2024; call rule not given here
* marks the source's active call; other numbers are inactive results; i = inactive; + = active, no number.

SMILES	Anaer choline gr
Cc1ccc(Cl)cc1NS(=O)(=O)c1cc(-c2nc(C(C)(C)C)cs2)cs1	i
COc1ccccc1NC(=O)NCc1ccnc(N2CCCCC2)c1	+
COc1ccccc1CNC(=O)c1ccc(N2CCCC2)c(NC(=O)Nc2ccccc2Cl)c1	i
CN(C)c1ccc(NC(=O)c2ccccc2Cl)c(C(=O)O)c1	+
Cc1cc(-c2ccc(=O)[nH]n2)cc(S(=O)(=O)N(C)Cc2ccccc2)c1C	i
CCN(CC)CCCNC(=O)CCCN1C(=O)c2cccnc2Oc2ccc(Cl)cc21	i
CC(=O)OC1CCN(C(=O)C(C)(C)C)CC1	i
COC1C=CO[C@@]2(C)Oc3c(C)c(O)c4c(O)c(c5c(c4c3C2=O)NC2(CCN(CC(C)C)CC2)N=5)=NC(=O)C(C)=CC=CC(C)C(O)C(C)C(O)C(C)C(OC(C)=O)C1C (stereo partly drawn)	i
Cc1cccc(N2CCN(c3ccc(NC(=O)c4ccccc4Cl)c(C(=O)O)c3)CC2)c1C	i
